NadD inh = inhibitors of Staphylococcus aureus NadD | purified NadD enzyme, colorimetric absorbance read-out | inhibition, % at 20 µM | 0.78% of 360,000 active; in the data active = inhibition above about 26%
rCAG binder = molecules binding r(CAG) RNA repeats; r(CAG) RNA repeat, TO-PRO-1 dye displacement fluorescence; inhibition, % at 3 µM; 1.3% of 370,000 active;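 active = inhibition above the plate cutoff, the mean of all test compounds on that plate plus 3 SD, cut at about 35% in these data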;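 note: 0% = DMSO alone and 100% = 100 µM mitoxantrone as full dye displacement; higher means more dye released from RNA so lower well fluorescence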
MsrA inh = inhibits bovine methionine sulfoxide reductase A; AID 651718; purified bovine MsrA, absorbance read-out; inhibition, % at 15.5 µM; 0.75% of 360,000 active; in the data active = inhibition above about 4.5%;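 note: 0% = vehicle wells with enzyme and 100% = reference inhibitor wells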
MsrA act = activates bovine MsrA enzyme; activation, % at 10.6 µM; 0.3% of 360,000 active; purified bovine MsrA, absorbance read-out; in the data active = activation above about 7.5%;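 note: 0% = vehicle and 100% = reference activator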
rCAG binder conf = r(CAG) RNA repeat binding, confirmation; shares compounds with rCAG binder; TO-PRO-1 dye displacement fluorescence; inhibition, % at 3 µM; 70% of 4,300 active;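 active = inhibition above a per-plate cutoff, the mean inhibition of sample wells plus 3 SD, cut at about 35% in these data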;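 note: loss of TO-PRO-1 fluorescence as compound displaces dye from 1x1 AA loop RNA; 0% = DMSO only wells and 100% = 100 µM mitoxantrone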
dCAG dye counter = counter-screen for rCAG RNA binders: DNA CAG dye complex inhibitors; shares compounds with rCAG binder; d(CAG) DNA oligo TO-PRO-1 dye displacement, fluorescence; inhibition, % at 3 µM; 94% of 4,300 active; AID 652068;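 active = inhibition above its plate's cutoff, the mean test-well inhibition plus 3 SD, cut at about 4.8% in these data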;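 note: 0% = DNA dye mix with DMSO and 100% = 100 µM mitoxantrone; hits displace the dye from DNA and so lower well fluorescence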
The depositor's hits bear a star; . = not tested or not shown. Sampled rows, rich in hits. Any-hit rate of the full collection: about 2.7%.

SMILES | NadD inh | rCAG binder | MsrA inh | MsrA act | rCAG binder conf | dCAG dye counter
C[C@H](CO)N1C[C@H](C)[C@@H](CN(C)Cc2ccc(C(=O)O)cc2)Oc2c(cccc2N(C)C)C1=O | 0 | -3 | -1 | 7 | . | .
O=C(O)c1cccc(NC(=S)NC(=O)c2cccc(OCc3ccccc3)c2)c1 | 2 | 61* | 2 | -1 | 64* | 26*
CS(=O)(=O)C1=NSC2=NC(=O)/C(=C\c3cccn3-c3ccccc3Cl)C(=N)N21 | 21 | 83* | 3 | -3 | 77* | 39*
C/C(CC(=O)N1CCN(C=O)CC1)=N\NC(=O)c1ccc([N+](=O)[O-])cc1 | -1 | 2 | -1 | -12 | . | .
CCCc1cc(=O)oc2cc(C)cc(OCC(=O)O)c12 | 1 | 0 | 0 | -7 | . | .
Cc1cccc(OCCCC(=O)Nc2ccc(S(=O)(=O)Nc3nccs3)cc2)c1C | 0 | 59* | 2 | -4 | 49* | 17*
O=S(=O)(Nc1nc2ccccc2nc1NCC1CCCO1)c1cc(Cl)ccc1Cl (stereo unspecified) | 4 | 71* | 5 | -7 | 49* | 14*
Cc1nn(-c2ccccc2)c2sc(-c3n[nH]c(=S)o3)cc12 | 2 | 65* | 3 | -11 | 32 | 8.0*
Cc1cccc(NC(=S)NC2CCSc3ccccc32)c1 (stereo unspecified) | -9 | 3 | 0 | -9 | . | .
CC(C)(C)c1ccc(CC(=O)N2CCC2(C)C(=O)NS(=O)(=O)c2ccc(F)cc2F)cc1 (stereo unspecified) | -8 | 41* | -1 | -1 | 30 | 6.1*
COc1ccc(-c2nn(-c3ccccc3)cc2/C=C2/SC(=S)N(CCC(=O)O)C2=O)cc1 | 25 | 20 | 0 | -11 | . | .
CN(C)S(=O)(=O)c1cc(NC(=O)CN2CCCc3ccccc32)ccc1Cl | 18 | 7 | 1 | -5 | . | .
Cc1cc(C(=O)NN=Cc2ccccc2C(=O)O)n[nH]1 | . | 3 | . | . | . | .
CCC(CC)C1=NN2C(=N)/C(=C/c3ccc(OC(=O)c4ccco4)cc3)C(=O)N=C2S1 | 12 | 42* | 0 | -1 | 46* | 12*
CC(C)CN1C(=O)c2ccc(C(=O)Nc3ccc(O)cc3C(=O)O)cc2C1=O | -4 | 16 | -1 | -4 | . | .
COc1cccc(/C=N/Nc2snc(SC)c2C#N)c1O | -2 | 75* | 1 | -6 | 48* | 19*
COc1ccc(-c2csc(CCn3nc(C)cc3C)n2)cc1 | 14 | -9 | 2 | -4 | . | .
Cc1cc(NS(=O)(=O)c2ccc(NC(=O)COc3ccc(Cl)cc3)cc2)no1 | -6 | 19 | -1 | 0 | . | .
CCOc1cc(C(=O)NC(=S)Nc2ccc(Cl)c(C(=O)O)c2)cc(OCC)c1OCC | 0 | 41* | 0 | -4 | 28 | 5.6*
O=C(Nc1nc(-c2ccc(S(=O)(=O)N3CCOCC3)cc2)cs1)c1ccccc1 | 7 | 16 | 0 | -11 | . | .
NS(=O)(=O)c1cccc(NS(=O)(=O)c2ccc(/C=C/C(=O)OCC(=O)c3ccccc3)cc2)c1 | 16 | 60* | 1 | -2 | 54* | 22*
COc1ccc(OC)c(/C=C2\Oc3cc(OCC(=O)N4CCC(C(=O)O)CC4)ccc3C2=O)c1 | 3 | 38* | 4 | -1 | 42* | 8.6*
Cc1ccc(Sc2ccc(/C=C3/C(=O)NN(c4ccccc4)C3=O)o2)cc1 | 12 | 35* | 1 | -1 | 81* | 46*
CCc1cccc(NC(=O)CSc2nnc(Cc3ccc(OC)cc3)c(=O)[nH]2)c1 | 8 | 46* | 1 | -3 | 42* | 9.3*
COc1cc(OC)cc(C2=Cc3ccc(OC)cc3C(CC(C)=O)N2c2ccc(-c3cncnc3)cc2)c1 (stereo unspecified) | 0 | 17 | 4 | -6 | . | .
SMILES | NadD inh | rCAG binder | MsrA inh | MsrA act | rCAG binder conf | dCAG dye counter
Cc1cc(NS(=O)(=O)c2ccc(NC(=O)Cc3ccc(Cl)c(Cl)c3)cc2)on1 | . | 57* | . | . | 63* | 24*
CCCS(=O)(=O)c1c(S(=O)(=O)CCC)c2c(N)cccn2c1C(=O)c1ccccc1 | -1 | 43* | 0 | -7 | 25 | 10*
Cc1ccc(CNC(=O)c2ccc3c(=O)[nH]c4c(C(=O)NCC5CCCO5)sc(=S)n4c3c2)cc1 (stereo unspecified) | 21 | 61* | 1 | -1 | 92* | 74*
CCCCCNC(=O)c1ccc2c(=O)[nH]c3c(C(=O)NCC4CCCO4)sc(=S)n3c2c1 (stereo unspecified) | 25 | 59* | 1 | 0 | 86* | 62*
O=C(O)c1ccccc1-c1ccccc1C(=O)Nc1ccc2c(c1)oc(=O)c1ccccc12 | 4 | 66* | 1 | -4 | 65* | 24*
Oc1cc(O)cc(C=Cc2ccc(O)c(O)c2)c1 | . | 38* | 3 | . | 29 | 15*
O=C1N/C(=N/O)S/C1=C/c1cccc([N+](=O)[O-])c1 | -3 | 0 | 3 | -4 | . | .
O=C(CC1S/C(=N/N=C/c2c[nH]c3ccc(OCc4ccccc4)cc23)NC1=O)Nc1ccccc1 (stereo unspecified) | 16 | 40* | 4 | -14 | 50* | 27*
O=C(c1ccc2c(=O)n(C3CCCC3)c(=S)[nH]c2c1)N1CCN(C2CCCCC2)CC1 | 6 | 3 | 0 | -3 | . | .
Cc1cn([C@H]2C[C@H](O)[C@@H](/C=C/C(=O)NCc3ccco3)O2)c(=O)[nH]c1=O | 2 | 3 | -1 | -3 | . | .
COc1ccc(C2=NN(c3ccccc3)C(=O)/C2=C\c2ccc(O)c(OC)c2)cc1 | 14 | 57* | 3 | -3 | 66* | 29*
Cc1ccc(/C(O)=C/C(=O)C(=O)NNC(=O)C(O)(c2ccccc2)c2ccccc2)cc1 | 15 | 46* | 1 | -10 | 29 | 13*
CCOC(=O)C1CCCN(c2nc3ccccc3nc2NS(=O)(=O)c2ccc(C)cc2)C1 (stereo unspecified) | -4 | 62* | 1 | -3 | 58* | 15*
Cc1ccc(-c2nc(-c3ccc(Cl)cc3)sc2CC(=O)O)c(C)c1 | 3 | 45* | 1 | -4 | 30 | 8.7*
NCCNC(=O)Cn1c(=O)c2c3c(sc2n(Cc2ccccc2)c1=O)CCCC3 | -9 | 15 | 2 | -1 | . | .
COc1ccc2oc(CS(=O)c3ccccc3)c(C(=O)O)c2c1 (stereo unspecified) | -8 | 7 | 1 | 3 | . | .
Cc1cc(C)cc(NC(=O)CSc2ncc(S(=O)(=O)c3ccccc3)c(=O)[nH]2)c1 | . | 61* | -1 | . | 47* | 15*
COc1ccccc1C1CCN(c2cc(O)ccc2[N+](=O)[O-])CC1 | -2 | 18 | -1 | -5 | . | .
NC(=O)c1ccc(NC(=O)C2CCCC2)cc1 | -1 | -1 | 0 | 0 | . | .

Assay outcomes from PubChem BioAssay.
